Out of some 310,000 compounds screened, about 3,900 (1.3%) were called active. This is one part of a sample in which actives are shown more often than they occur.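 Rule for the calls: active = calcium-response B-score plate-corrected more than 3 library SD below zero, starting fluorescence within 5 deviations, no agonist response on first addition; inactive = the rest.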
molecular target: Mas-related G-protein coupled receptor member X1 (Homo sapiens) (UniProt Q96LB2); test: antagonists of human MrgX1 receptor, primary screen, HEK293 cells, Fluo-4 calcium flux (AID 588676); conditions: Fluo-4, BAM8-22 antagonism, at 10 µM; active compounds read low;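 for B-score: peak minus trough fluorescence over baseline after final BAM8-22 challenge near maximal dose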
Sequence (Q96LB2 whole entry, looked up): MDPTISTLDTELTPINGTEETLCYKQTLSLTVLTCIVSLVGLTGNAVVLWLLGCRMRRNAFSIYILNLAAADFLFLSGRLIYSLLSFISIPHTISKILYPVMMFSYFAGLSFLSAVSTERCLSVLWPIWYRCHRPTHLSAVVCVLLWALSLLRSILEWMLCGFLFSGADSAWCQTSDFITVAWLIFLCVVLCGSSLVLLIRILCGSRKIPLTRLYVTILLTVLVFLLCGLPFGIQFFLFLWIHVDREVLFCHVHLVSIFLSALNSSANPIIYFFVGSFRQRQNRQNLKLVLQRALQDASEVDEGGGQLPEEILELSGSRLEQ

Structure (SMILES)	B-score
CCOC(=O)Cn1c(O)c(N=NC(=O)CNC(=O)Cc2ccccc2)c2ccccc21	inactive
Cc1ccc2c(CSc3nncs3)cc(=O)oc2c1	inactive
CN(C)c1ccc(-n2cccc2/C=N/n2cnnc2)cc1	inactive
CCCC(=O)N1CCC(CCC(=O)NC2CC2)CC1	inactive
CN1CCN(NC(=O)Nc2ccc(Br)cc2)CC1	inactive
Cc1ccc(S(=O)(=O)n2nc(OC(=O)C(C)(C)C)cc2N)cc1	-8.79 (active)
O=C(Cn1c(-c2cncs2)nc2ccccc21)NC1CCCC1	-5 (active)
Cc1nccn1CCCNC(=O)CC1C(=O)NCCN1Cc1ccc(Cl)c(F)c1 (stereo unspecified)	inactive
CCSc1nsc(NC(=O)Nc2cccc(C(C)=O)c2)n1	-6.91 (active)
CCc1cc(=O)oc2cc(C)cc(OC(C)C(=O)O)c12 (stereo unspecified)	inactive
C=CCn1nc(-c2ccccc2)c2c(C)onc2c1=O	-6.96 (active)
CCn1c(SCC(=O)Nc2ccc(C)cc2)nc2nc3c(cc2c1=O)CCCC3	inactive
CN(C)c1ccc(-n2cccc2/C=C2/SC(=Nc3ccc(F)cc3)NC2=O)cc1	-5.31 (active)
Cc1coc2c1c(C)cc1oc(=O)c(CC(=O)NCC(=O)N[C@H](C(=O)O)C(C)C)c(C)c12	inactive
O=C(COC(=O)c1cnccn1)Nc1cccc2ccccc12	inactive
CCOC(=O)CSc1ncc(-c2cccc(Cl)c2)cn1	inactive
Cc1ccc(C)c(NC(=O)C2Cc3ccccc3CN2C(=O)OCc2ccccc2)c1 (stereo unspecified)	inactive
C=CCNC(=O)c1cc(-c2ccccc2O)on1	-5.5 (active)
CCC1CCCCN1CCNC(=O)c1[nH]c(C)c(C(C)=O)c1C (stereo unspecified)	-5.1 (active)
COc1ccc(C(=O)Nc2c(N)nc(SCC(=O)N3CCC(C)CC3)[nH]c2=O)cc1OC	-5.91 (active)
COc1cc(C2/C(=C(\O)c3ccc4c(c3)CC(C)O4)C(=O)C(=O)N2Cc2ccco2)ccc1O (stereo unspecified)	-5.81 (active)
CNc1nc2c(C)cccn2c(=O)c1C=Nc1ccc(OC)cc1	inactive
Cc1ccc(SCc2cc(=O)[nH]c(N3CCCCC3)n2)cc1	inactive
COc1cccc2sc(N(CCCN(C)C)C(=O)CCS(=O)(=O)c3ccccc3)nc12	inactive
CCOc1ccc(NC(=O)[C@H](C)NC(=O)C2CC(=O)N(c3ccc(OC)cc3)C2)cc1 (stereo partly specified)	inactive
Cc1ccc(N2C(=O)C3C4C=CC(CC4)C3C2=O)cc1Br (stereo unspecified)	inactive

Structure (SMILES)	B-score
CC(=O)N1CCN(C(=O)c2cc(-c3ccc(Cl)s3)nc3ccccc23)CC1	inactive
Cc1cccc(C)c1NC1=NC(=S)N(c2ccc(N(C)C)cc2)C1(C)C	inactive
COc1cc(SC#N)ccc1N=Cc1c(C)[nH]n(-c2ccc(C)cc2)c1=O	inactive
Cc1cccc(N(CC(=O)Nc2ccc(-c3nc4ccc(C)cc4s3)cc2)S(C)(=O)=O)c1	inactive
COc1ccc(CC(=O)NCc2nnc(SCC(=O)Nc3nccs3)n2C)cc1	inactive
O=C(COC(=O)/C=C/c1ccc(OC(F)F)cc1)NC1CCCCC1	inactive
CCOc1ccc(Nc2nc(Cc3nnc(SCC(=O)c4ccc(C)cc4)o3)cs2)cc1	inactive
CCc1nnc(NC(=O)c2sc3nc(C)cc(COC)c3c2N)s1	inactive
Cc1nc(N2CCN(c3ccccn3)CC2)c2c(C)c(C(=O)Nc3ccc(F)cc3)sc2n1	inactive
O=C(NN1C(=O)C2C3C=CC(C3)C2C1=O)c1ccco1 (stereo unspecified)	-9.57 (active)
Cc1cccc(-[n+]2c(-c3cccc(Br)c3)[nH]c3nc4ccccc4nc32)c1	inactive
COc1cc(CN(C)Cc2nc3cc(C(F)(F)F)ccc3c(=O)[nH]2)ccc1OC(F)F	inactive
CCc1cc(=O)oc2cc(C)cc(OCC(=O)N3CCC[C@@H]3C(=O)O)c12	-7.63 (active)
CCc1nnc(NC(=O)c2cccc(S(=O)(=O)N(C)c3ccc(OC)cc3)c2)s1	inactive
CCCN1CC=C2C(C#N)=C(N)C(C#N)(C#N)C(c3cc(OC)ccc3OC)C2C1 (stereo unspecified)	-7.07 (active)
COc1ccc(S(=O)(=O)n2nc(C)c(S(=O)(=O)N3CCOCC3)c2C)cc1	inactive
COc1cccc(CNC(=O)C2CC(=O)N(C3CCCCCCC3)C2)c1 (stereo unspecified)	inactive
CN(C)c1ccc(C(CC(=O)O)C(=O)O)cc1 (stereo unspecified)	inactive
CO/N=C(/CS(=O)(=O)c1ccc(Br)cc1)c1ccc(OC)cc1	inactive
Cc1ccc(S(=O)(=O)N2CCN(C(=O)c3ccccc3-c3nc4ccccc4s3)CC2)c(C)c1	-4.66 (active)
Cc1ccc(Nc2cc(=O)n(C3CCCCC3)c(=O)[nH]2)cc1C	inactive
CSCC[C@H](NC(=O)N1CCn2c1nc1ccccc12)C(=O)NCc1ccc2c(c1)OCO2	inactive
Cc1ccc(C(=O)COC(=O)CCN2C(=O)C3C4CC(C(Br)C4Br)C3C2=O)cc1 (stereo unspecified)	-9.31 (active)
CCOC(=O)c1c(NC(=O)CCC(=O)NCc2ccco2)sc2c1CCCC2	inactive
Cc1cc(C)c(S(=O)(=O)NCC2CCC(C(=O)NCc3ccc4c(c3)OCO4)CC2)c(C)c1 (stereo unspecified)	inactive
COC(=O)c1cccnc1NC(=S)NC(C)C	inactive

Structure (SMILES)	B-score
Cc1cc([N+](=O)[O-])ccc1NCc1cccc([N+](=O)[O-])c1	inactive
COc1cc(NC(=S)NCc2ccco2)c(OC)cc1Cl	inactive
COc1cc(CCC(=O)N2CCN(c3ccccc3Cl)CC2)cc(OC)c1OC	inactive
CCCCCc1nnc(NC(=O)c2ccc(=O)n(C)n2)s1	inactive
Cc1cc(NC(=O)CSC2=NS(=O)(=O)c3cc(Cl)ccc3N2)no1	inactive
Cc1cc(NC(=O)COC(=O)c2ccc(F)c(S(=O)(=O)N3CCOCC3)c2)no1	inactive
COC1=C(N2CCOCC2)C(=O)c2ccccc2C1=O	inactive
CN1C(CC(=O)Nc2ccc(Br)cc2)c2ccccc2CC1(C)C (stereo unspecified)	-5.82 (active)
CCN1C(=O)[C@H]2[C@@H](c3ccc(SC4CCCCC4)c(OC)c3)N[C@@](Cc3ccccc3)(C(=O)OC)[C@H]2C1=O	inactive
COc1ccc(C2CC(c3ccc(Cl)cc3Cl)Nc3nc(N)nn32)cc1OC (stereo unspecified)	inactive
Cc1cccc(N2CCN(C(=O)C3CCN(S(=O)(=O)c4cnc[nH]4)CC3)CC2)c1C	inactive
Fc1cccc(Cc2noc(CN3CCN(c4cnccn4)CC3)n2)c1	inactive
O=C(Nc1ccc(Cl)cc1)c1cc2nc(C3CC3)cc(C(F)(F)F)n2n1	inactive
CCOC(=O)c1cn(CC(=O)Nc2ccc(C(C)C)cc2)nn1	inactive
CCOC(=O)c1nn(-c2cccc(C)c2)cc1C(=O)c1ccccc1	inactive
Cc1c(Cl)cccc1NC(=O)NCCCN1CCCC1=O	inactive
CC1(C)CC(=O)C(N=Nc2c(F)cccc2F)=C(O)C1	inactive
O=S(=O)(c1ccc(F)cc1)N1CCN(C(=S)NC2CCCC2)CC1	inactive
CCN(C(=O)CSc1nnc2ccccn12)C1CCS(=O)(=O)C1 (stereo unspecified)	-5.04 (active)
Oc1cc(O)c2c(c1)OC(c1ccc(O)c(O)c1)C(O)C2 (stereo unspecified)	inactive
CCOC(=O)c1cn(Cc2cccc(C)c2)nn1	-5.74 (active)
O=C(Cc1nc2ccccc2[nH]c1=O)c1ccc(Cl)cc1	-5.73 (active)
CCCCC(O)(CCCC)C(=O)NN(C(=O)CCl)c1ccccc1	inactive
C=CCOc1cccc(CNCc2cccnc2)c1	inactive
Cc1ccc(S(=O)(=O)N2CCN(C(=O)COC(=O)c3c(C)cc(C)cc3C)CC2)c(C)c1	inactive
O=C(C1CCN(Cc2ccc(Cl)cc2)CC1)N1CCN(Cc2ccc3c(c2)OCO3)CC1	inactive

Structure (SMILES)	B-score
COc1ccc(Nc2nc(-c3cccnc3)nc3ccccc23)cn1	inactive
CC1(C)Cc2cccc(OCC(=O)Nc3nccs3)c2O1	inactive
CCS(=O)(=O)N1Cc2ccccc2CC1C(=O)Nc1nc2ccc(F)cc2s1 (stereo unspecified)	inactive
CCOc1ccc(NC(=O)c2ccc(NC(=O)COC(=O)c3ccc(NC(=O)CC#N)cc3)cc2)cc1	inactive
CCOC(=O)c1ccc2[nH]c3c(c2c1)CCCC3NC=O (stereo unspecified)	inactive
O=[N+]([O-])c1cc(S(=O)(=O)CCCN2CCOCC2)ccc1F	-6.04 (active)
CCOCCOCCC(C(=O)O)P(=O)(c1ccccc1)c1ccccc1 (stereo unspecified)	inactive
CCOC(=O)c1ccc(NC(=O)c2nc[nH]c2C(=O)N[C@@H](CCCCNC(=O)OC(C)(C)C)C(=O)OC(C)(C)C)cc1	inactive
C=CCSc1nsc(NC(=O)Nc2cccc(C(C)=O)c2)n1	inactive
Fc1ccccc1COc1ccccc1CNCc1ccncc1	inactive
O=C(NC1CCCC1)C(c1ccc(Cl)cc1)N(C(=O)c1csnn1)C1CC1 (stereo unspecified)	inactive
NC1=NC(=O)C2(COC(c3ccccc3Cl)OC2)S1 (stereo unspecified)	inactive
CCn1cc(C(=O)NCCCN2CCCCCC2)c(=O)c2cc(S(=O)(=O)N3CCc4ccccc4C3)ccc21	inactive
CCOc1cc2c(Cl)ncnc2c(OCC)c1OCC	inactive
O=Cc1ccc(OCc2cn3ccccc3n2)cc1	inactive
Cc1ccc(N2C(=O)CC(NCc3ccc4c(c3)OCO4)C2=O)cc1Cl (stereo unspecified)	inactive
CC1(C)CC(=O)C=C(N2CCCC2)C1	inactive
O=C(NC1CCN(Cc2ccccc2)CC1)c1cc(Br)c(Br)[nH]1	inactive
O=C(c1cc(-c2ccccc2O)on1)N1CCCC1	inactive
O=S(=O)(NC1CCCC1)c1ccc(-n2cnnn2)cc1	inactive
COc1cccc(-n2c(Cc3cc(=O)[nH]c(=O)[nH]3)nnc2SCC(=O)Nc2ccccc2)c1	inactive
O=C(CNC(=O)C12CC3CC(CC(C3)C1)C2)OCC(=O)N1CCCCC1	inactive
O=C(c1c(F)cccc1Cl)N1CCN(S(=O)(=O)c2ccc3c(c2)OCCCO3)CC1	inactive

Source: PubChem BioAssay AID588676 (Johns Hopkins Ion Channel Center, 2011)
